Data on six compounds can be found in PubChem BioAssay.

Each structure is given as a SMILES string. The source made the active and inactive calls.

A short description of test [1]: E. coli DRC41 culture turbidity changes, primary screen, E. coli filamentation inducer project, strain DRC41, OD650, 48 h (AID 1152).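 Further: E. coli MC1000 strain DRC41 lacking acrAB efflux pump and sulA.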 The settings on record: E. coli DRC41 (acrAB sulA), higher = more signal, called active from +8 up or from −8 down.
Test [2] in a line: small-molecule binders of probe aLefty1, primary screen, biochemical, small-molecule microarray, 635/667 nm fluorescence (AID 1153).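 Further: score merges spot fluorescence with signal-to-noise ratio from the scanned slide images.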 The settings on record: higher = more signal.
The nature of test [3]: PSAC antagonists in infected red cells, primary screen, cell-based, P. falciparum Indochina, OD700, 1 h (AID 1154). The note with it: P. falciparum Indochina infected RBC osmotic lysis, higher = more signal, called active from +8 up or from −8 down.
The nature of test [4]: PSAC antagonists in infected red cells, primary screen, cell-based, P. falciparum Indochina, OD700, 2 h (AID 1155).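 Further: lysis reports solute entry through the parasite surface anion channel PSAC; channel blockers reduce lysis of infected cells.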 The settings on record: P. falciparum Indochina infected erythrocytes, osmotic lysis OD700; higher = more signal, called active from +8 up or from −8 down.
The nature of test [5]: osmotic lysis modulators in infected erythrocytes, primary screen, PSAC antagonist project, cell-based, P. falciparum Indochina, OD700, 3 h (AID 1156). The settings on record: higher = more signal, called active from +8 up or from −8 down.
Test [6] is described as follows: PSAC antagonists in infected red cells, primary screen, cell-based, P. falciparum Indochina, OD700, 18 h (AID 1157). The settings on record: P. falciparum Indochina infected erythrocytes, osmotic lysis OD700, 18 h; higher = more signal, called active from +8 up or from −8 down.
Test [7] in a line: modulators of S6 phosphorylation in cells, primary screen, cell-based, A549, cytoblot, luminescence, serum-stimulated (AID 1158).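 Further: serum-stimulated A549 lung adenocarcinoma cells; signal is phosphorylated S6 detected by cytoblot immunostaining with HRP secondary.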 The settings on record: A549 phospho-S6 cytoblot, 5 h, higher = more signal.
Test [8] deals with NADPH oxidase 2 (Homo sapiens) (UniProt P04839). In words: NOX2-dependent H2O2 signal modulators, primary screen, NOX inhibitor project, cell-based, HEK293-NOX2, PMA-stimulated, Amplex Red fluorescence (AID 1159). Further: test concentration not given here. The settings on record: 45 min, higher = more signal, called active from +8 up or from −8 down.
Test [9] concerns the target NADPH oxidase 4 (Homo sapiens) (UniProt Q9NPH5). The test can be described thus: NOX4-dependent H2O2 signal modulators, primary screen, NOX inhibitor project, cell-based, HEK293-NOX4, tetracycline-induced, Amplex Red fluorescence (AID 1160). The note with it: 45 min, higher = more signal, called active from +8 up or from −8 down.
Test [10] concerns the target NADPH oxidase 5 (Homo sapiens) (UniProt Q96PH1). The test can be described thus: NOX5-dependent H2O2 signal modulators, primary screen, NOX inhibitor project, cell-based, HEK293-NOX5, Amplex Red fluorescence (AID 1161). The settings on record: HEK293-NOX5, ionomycin, 45 min, higher = more signal.
The nature of test [11]: A549 cell viability effects, profiling panel, calcein-AM fluorescence, 48 h, basal (AID 1162). Further: test concentration not given here. The settings on record: higher = more signal.
Test [12] in a line: adipocyte viability effects, profiling panel, cell-based, 3T3-L1 adipocytes, calcein-AM fluorescence, 48 h, basal (AID 1163). Further: test concentration not given here. The settings on record: 3T3-L1 adipocytes viability, higher = more signal.
Test [13] can be described thus: HepG2 cell viability effects, profiling panel, calcein-AM fluorescence, 48 h, basal (AID 1164). Further: test concentration not given here. The settings on record: higher = more signal.
A short description of test [14]: MM1S cell viability effects, profiling panel, calcein-AM fluorescence, 48 h, basal (AID 1165).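 Further: viability of MM1S multiple myeloma cells under basal unstimulated conditions; test concentration not given here.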 The note with it: higher = more signal.
Test [15] can be described thus: basal RPMI8226 viability, no added stimulus, profiling panel, cell-based, calcein-AM fluorescence, 48 h, PK04 Diversity Set (AID 1166).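 Further: cells grown under basal conditions without added stimulus; test concentration not given here.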 The note with it: RPMI8226 myeloma viability, higher = more signal.
Test [16] can be described thus: basal HepG2 mitochondrial membrane potential changes, profiling panel, cell-based, JC-1 fluorescence, 24 h, 100 nL compound (AID 1167). Further: test concentration not given here. The settings on record: higher = more signal.
The nature of test [17]: basal 3T3-L1 adipocyte mitochondrial potential changes, profiling panel, cell-based, JC-1 fluorescence, 3T3-L1 adipocytes, 24 h, 100 nL compound (AID 1168). Further: test concentration not given here. The settings on record: JC-1 mitochondrial fluorescence, higher = more signal, called active from +8 up or from −8 down.
A short description of test [18]: basal RPMI8226 mitochondrial membrane potential changes, profiling panel, cell-based, JC-1 fluorescence, 24 h, 100 nL compound (AID 1169). Further: test concentration not given here. The settings on record: RPMI8226 myeloma, JC-1 mitochondrial potential fluorescence, higher = more signal.
The nature of test [19]: basal MM1S mitochondrial membrane potential changes, profiling panel, cell-based, JC-1 fluorescence, 24 h, 100 nL compound (AID 1170). Further: test concentration not given here. The note with it: higher = more signal.
Test [20] in a line: A549 lung cancer cell viability effects, profiling panel, resazurin fluorescence, 24 h, PK04 Diversity Set (AID 1171). Further: test concentration not given here. The note with it: higher = more signal, called active from +8 up or from −8 down. (In general: Resazurin is reduced to fluorescent resorufin, in cell work by metabolically active cells.)

NADPH oxidase 4 (Homo sapiens), sequence (Q9NPH5 whole entry, looked up): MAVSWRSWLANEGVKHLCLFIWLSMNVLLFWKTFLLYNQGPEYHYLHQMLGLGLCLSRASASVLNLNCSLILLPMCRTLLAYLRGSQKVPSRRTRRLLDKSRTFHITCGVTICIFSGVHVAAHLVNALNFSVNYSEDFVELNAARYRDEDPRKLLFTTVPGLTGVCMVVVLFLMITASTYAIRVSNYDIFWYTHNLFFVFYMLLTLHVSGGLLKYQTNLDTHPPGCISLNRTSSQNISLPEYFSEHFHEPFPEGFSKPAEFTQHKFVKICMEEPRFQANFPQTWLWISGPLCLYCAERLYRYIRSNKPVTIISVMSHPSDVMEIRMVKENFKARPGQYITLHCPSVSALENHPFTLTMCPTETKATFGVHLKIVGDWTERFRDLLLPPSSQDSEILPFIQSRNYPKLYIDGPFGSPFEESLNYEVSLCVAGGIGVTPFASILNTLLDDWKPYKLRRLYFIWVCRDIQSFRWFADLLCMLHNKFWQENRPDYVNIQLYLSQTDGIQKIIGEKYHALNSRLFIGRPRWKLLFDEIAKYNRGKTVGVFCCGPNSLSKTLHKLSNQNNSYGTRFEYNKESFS
NADPH oxidase 2 (Homo sapiens), sequence (P04839 whole entry, looked up): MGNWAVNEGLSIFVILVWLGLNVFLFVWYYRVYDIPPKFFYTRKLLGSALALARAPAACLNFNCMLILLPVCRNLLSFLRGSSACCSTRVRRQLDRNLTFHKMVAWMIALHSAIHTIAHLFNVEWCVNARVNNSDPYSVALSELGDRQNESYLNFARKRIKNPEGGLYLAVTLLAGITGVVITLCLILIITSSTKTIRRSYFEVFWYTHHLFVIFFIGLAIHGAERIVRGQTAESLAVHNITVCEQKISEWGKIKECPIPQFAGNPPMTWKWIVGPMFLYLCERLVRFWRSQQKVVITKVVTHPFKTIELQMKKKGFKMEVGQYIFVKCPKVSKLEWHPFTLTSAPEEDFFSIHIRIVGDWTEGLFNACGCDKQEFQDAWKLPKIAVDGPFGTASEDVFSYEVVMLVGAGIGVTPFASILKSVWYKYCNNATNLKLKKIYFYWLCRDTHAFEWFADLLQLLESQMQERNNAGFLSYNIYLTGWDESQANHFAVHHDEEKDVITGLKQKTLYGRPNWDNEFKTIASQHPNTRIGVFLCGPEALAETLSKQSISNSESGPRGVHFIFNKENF
NADPH oxidase 5 (Homo sapiens), sequence (Q96PH1 whole entry, looked up): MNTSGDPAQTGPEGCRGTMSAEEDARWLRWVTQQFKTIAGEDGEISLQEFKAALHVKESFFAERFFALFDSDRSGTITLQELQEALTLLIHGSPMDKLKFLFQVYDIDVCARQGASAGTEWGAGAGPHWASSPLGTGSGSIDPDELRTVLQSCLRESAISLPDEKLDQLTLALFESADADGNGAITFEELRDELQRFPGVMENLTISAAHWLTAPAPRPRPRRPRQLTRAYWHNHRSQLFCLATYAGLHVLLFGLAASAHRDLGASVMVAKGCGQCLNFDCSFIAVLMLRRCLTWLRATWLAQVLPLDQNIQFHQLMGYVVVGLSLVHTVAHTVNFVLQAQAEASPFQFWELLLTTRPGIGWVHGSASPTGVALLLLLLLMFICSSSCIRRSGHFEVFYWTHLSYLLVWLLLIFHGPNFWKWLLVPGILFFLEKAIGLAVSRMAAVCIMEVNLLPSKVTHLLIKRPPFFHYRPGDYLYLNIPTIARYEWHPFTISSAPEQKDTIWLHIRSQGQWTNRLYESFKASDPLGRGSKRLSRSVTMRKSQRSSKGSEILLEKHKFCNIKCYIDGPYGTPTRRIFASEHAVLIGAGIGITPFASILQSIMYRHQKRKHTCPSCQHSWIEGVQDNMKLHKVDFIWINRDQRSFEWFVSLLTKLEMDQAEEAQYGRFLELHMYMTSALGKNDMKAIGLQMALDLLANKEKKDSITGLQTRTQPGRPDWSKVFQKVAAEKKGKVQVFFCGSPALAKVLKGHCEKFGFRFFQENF

As for `CC(=O)NCCCC[C@@H]1NC(=O)[C@H]2C[C@@H](C(=O)NCCCCCC[N+](C)(C)C)[C@@H](c3cccc(OCCO)c3)N2C1=O`, the z-score was 1.52 (inactive) in test [1]; 2.86 (inactive) in test [3]; -1.48 (inactive) in [4]; 0.657 (inactive) in test [5]; -2.25 (inactive) in test [6]; 0.778 in test [7]. The z-score is -0.329 (inactive) in test [8]; 0.383 (inactive) in test [9]; -0.465 in test [10]; -0.144 in test [11]; 1.14 in test [12]; -0.827 in [13]. The z-score in test [14] is 0.385; in [15], -0.418; in test [16], -1.44; in [17], 0.326 (inactive); in [18], -0.135; in test [19], -0.872. Further, the z-score in test [20] was 0.925 (inactive). Also, in test [2], the composite z-score came out at 0.147.
As to `CC(C)C[C@@H]1NC(=O)[C@H]2C[C@@H](C(=O)NCCCCCCNC(=O)CS)[C@@H](c3cccc(OCCO)c3)N2C1=O`, the z-score in test [1] is 1.03 (inactive); in test [3], 3.77 (inactive); in test [4], 0.194 (inactive); in test [5], 2.83 (inactive); in test [6], -0.042 (inactive); in test [7] it was -0.0016. For the same compound, the z-score was 1.14 (inactive) in test [8]; 0.665 (inactive) in test [9]; -0.112 in test [10]; 0.0674 in test [11]; 0.466 in [12]; 0.696 in test [13]. The z-score in test [14] is 0.118; in test [15] it was -0.0467; in test [16] it was -0.569; in [17], 0.844 (inactive); in [18] it was -0.404; in test [19] it was -0.343. In addition, the z-score in test [20] was 0.0056 (inactive). In [2], this compound displayed a composite z-score of -0.0523.
For the compound `COc1cc2c(cc1OC)CN(C(=O)[C@@H]1[C@H]3C(=O)O[C@H](c4ccccc4)[C@H](c4ccccc4)N3[C@H](c3ccccc3OCCO)[C@@]13C(=O)Nc1ccc(C#CCNC(N)=O)cc13)CC2`, the z-score in test [1] is 0.97 (inactive); in test [3], 1.14 (inactive); in [4], -0.45 (inactive); in [5], 0.333 (inactive); in test [6], -2.15 (inactive); in test [7] it was 3.09. The z-score was 1.24 (inactive) in [8]; 0.964 (inactive) in test [9]; -0.0555 in test [10]; 1.12 in test [11]; 1.62 in test [12]; 0.871 in test [13]. Also, the z-score in [14] is 0.52; in test [15], 0.625; in test [16] it was -1.74; in test [17], 1.63 (inactive); in test [18] it was -0.423; in [19], -0.322. In addition, the z-score in test [20] is -0.532 (inactive). The same compound came in with a composite z-score in [2] of 0.882.
Take `COC(=O)[C@@]1(Cc2ccc(OC)cc2)[C@H]2c3cc(C(=O)N4CCCC4)n(Cc4cc(F)cc5c4OCOC5)c3C[C@H]2CN1C(=O)c1ccccc1`: the z-score is -2.14 (inactive) in [1]; 1.15 (inactive) in test [3]; 0.142 (inactive) in [4]; 0.951 (inactive) in [5]; 0.522 (inactive) in [6]; -0.0863 in [7]. In addition, the z-score was -0.327 (inactive) in test [8]; -1.94 (inactive) in test [9]; -1.06 in test [10]; -1.67 in [11]; -0.151 in test [12]; -0.675 in test [13]. For the same compound, the z-score was -3.31 in [14]; -3.81 in [15]; 0.912 in test [16]; -0.562 (inactive) in test [17]; -0.753 in test [18]; -2.72 in [19]. The z-score in test [20] is -1.5 (inactive). In test [2], this compound showed a composite z-score of -0.12.
As to `N#Cc1ccc(NN2C(C(O)c3cccs3)C=CC3C(=O)N(c4ccccc4)C(=O)C32)cc1` (stereo not given), the z-score is -0.127 (inactive) in test [1]; 5.65 (inactive) in [3]; -0.131 (inactive) in [4]; 0.832 (inactive) in test [5]; -0.741 (inactive) in test [6]; 0.578 in test [7]. The z-score in test [8] is -2.12 (inactive); in [9], -5.34 (inactive); in test [10] it was -3.05; in test [11], 0.594; in [12], -0.327; in test [13], 1.01. For the same compound, the z-score in [14] is -0.0964; in test [15], -0.598; in test [16], -0.307; in test [17], -0.0937 (inactive); in test [18], 0.49; in test [19], -0.218. Also, in test [20], the z-score is 0.234 (inactive). Besides, the composite z-score in [2] turned out to be 0.0262.
With `O=C(CCN1CCOCC1)c1cccc(O)c1`, the z-score in [1] is -0.202 (inactive); in test [3], 0.205 (inactive); in test [4], -1.48 (inactive); in [5] it was -0.582 (inactive); in [6] it was -1.68 (inactive); in test [7], 0.4. The z-score was -2.74 (inactive) in test [8]; -0.206 (inactive) in test [9]; 1.72 in test [10]; 0.867 in test [11]; 0.75 in [12]; -0.891 in test [13]. Besides, the z-score in [14] is -3.16; in [15] it was -1.74; in test [16], 0.109; in test [17], -0.163 (inactive); in test [18], -0.0964; in [19], -2.97. Besides, the z-score in [20] is 0.36 (inactive). Also, in [2], the composite z-score stood at 0.154.
